Rows were chosen to be rich in hits. Some 10% of all compounds tested hit in one or more screens of this group.
VP16 counter = VP16 counterscreen qHTS for inhibitors of ROR gamma transcriptional activity | hit rate 3.5% among 310,000 | Potency, µM (titrated, usually from 53.6 µM), actives largely listed as inhibitors | Drosophila S2 Gal4-VP16 UAS-luciferase, luminescence, 20 h;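 further: Gal4-VP16 expression switched on by copper sulfate through the metallothionein promoter; nearly all actives have a fitted effect of over 50% in size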
SW480 rereplic = A quantitative high throughput screen for small molecules that induce DNA re-replication in SW480 colon adenocarcinoma cells | SW480 DNA re-replication, Hoechst DNA content imaging, 48 h | AID 624297, 2012 | Potency, µM (titrated, usually from 46.1 µM), hits mostly activators | hit rate 1.8% among 340,000; further: nearly all actives have a fitted effect of over 55% in size
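SW480 cells exposed to compounds for 48 hr at 37 C, 5% CO2, then Hoechst-stained 40 min. Nuclear DNA content imaged by fluorescence scanning (405 nm excitation, 500-530 nm emission); re-replication scored as increased high-intensity nuclei.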
RORgamma inh = qHTS for inhibitors of ROR gamma transcriptional activity | AID 2551, 2010 | Drosophila S2 Gal4-RORgamma UAS-luciferase reporter, 20 h | hit rate 5.4% among 310,000 | Potency, µM (highest dose often 53.6 µM), most hits filed as inhibitors | Nuclear receptor ROR-gamma (Mus musculus), P51450; further: nearly all actives have a fitted effect of over 60% in size
Target sequence (P51450 whole entry, looked up, the tested form may be a part): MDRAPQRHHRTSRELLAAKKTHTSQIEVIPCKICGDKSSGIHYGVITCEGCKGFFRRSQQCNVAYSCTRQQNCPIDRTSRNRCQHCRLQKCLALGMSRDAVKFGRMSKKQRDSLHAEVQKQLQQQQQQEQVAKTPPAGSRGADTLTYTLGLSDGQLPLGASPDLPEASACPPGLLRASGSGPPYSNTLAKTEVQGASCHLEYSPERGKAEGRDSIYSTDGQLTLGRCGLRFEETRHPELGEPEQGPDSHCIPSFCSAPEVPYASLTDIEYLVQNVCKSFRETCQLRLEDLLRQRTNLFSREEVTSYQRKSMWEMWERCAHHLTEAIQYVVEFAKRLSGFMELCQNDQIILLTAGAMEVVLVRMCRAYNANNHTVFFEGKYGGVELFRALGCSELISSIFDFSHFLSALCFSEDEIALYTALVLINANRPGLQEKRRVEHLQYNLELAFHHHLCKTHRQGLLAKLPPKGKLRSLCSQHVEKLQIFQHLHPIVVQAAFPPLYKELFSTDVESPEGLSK
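Luciferase reporter read in Schneider cells carrying Gal4-RORγ (mouse) and UAS-Photinus luciferase; cells given compound 1 h before 700 uM copper sulfate induction, then incubated 20 h at ambient temperature.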
ELG1 DNA repair = qHTS screen for small molecules that inhibit ELG1-dependent DNA repair in human embryonic kidney (HEK293T) cells expressing luciferase-tagged ELG1; hit rate 2.3% among 330,000; HEK293T ELG1-luciferase reporter, luminescence, 16 h; DNA damage induced by 5-fluorouridine; AID 504467, 2011; Potency, µM (top dose mostly 46.1 µM), most hits filed as inhibitors; further: nearly all actives have a fitted effect of over 55% in size
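DMSO vehicle served as the neutral condition. Each well held 2,000 cells given 5-fluorouridine plus compound; after 16 hr at 37 °C/5% CO2, ONE-Glo was added and luciferase measured 30 min later.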
MCF10A rereplic = A quantitative high throughput screen for small molecules that induce DNA re-replication in MCF 10a normal breast cells; MCF 10A DNA re-replication, Hoechst nuclear intensity, 48 h; Potency, µM (top dose mostly 46.1 µM), actives largely listed as activators; hit rate 2.9% among 350,000; AID 624296, 2012; further: nearly all actives have a fitted effect of over 50% in size
Large screens that a line does not name were inactive. The call rests on the fitted dose curve; in most records, active means well fitted curve in the direction sought with a large enough effect; inconclusive means small, poorly fitted or top-dose-only effect, or another doubt; inactive means no such curve, though single readings can be large; an effect the other way counts as inactive or inconclusive.

Cc1cc(C)cc(NC(=O)N2CCCC2C(=O)NCc2ccco2)c1 (stereo not given)	none
COc1cc(C(=O)NCCNC(=O)C2CCCNC2=O)cc(OC)c1OC (stereo not given)	none
O=C(Nc1ccc2c(c1)OCCO2)C(=S)NCc1ccccc1	ELG1 DNA repair inconclusive
CCOC(=O)c1cccc(-n2c(-c3ccc(OC)cc3)nc3nc4ccccc4nc32)c1	ELG1 DNA repair 10µM (no result: SW480 rereplic, MCF10A rereplic)
COc1ccc(/C(C)=N/OCC(=O)N=Nc2c(O)[nH]c3ccc(Br)cc23)cc1	ELG1 DNA repair inconclusive
COc1c(C)cc(C(=O)C2CCCN(C(=O)c3cc4nc(C)cc(C)n4n3)C2)cc1C (stereo not given)	ELG1 DNA repair inconclusive
FC(F)(F)COc1nc(N2CCOCC2)nc(N(c2ccccc2)c2ccccc2)n1	SW480 rereplic inconclusive, ELG1 DNA repair inconclusive, MCF10A rereplic inconclusive
O=C1C(Nc2ccccc2)=C(N2CCCCC2)C(=O)c2ccccc21	ELG1 DNA repair inconclusive, MCF10A rereplic inconclusive
CN(NC(=S)Nc1ccc(OC(F)F)cc1)C(=S)Nc1ccc(OC(F)F)cc1	VP16 counter 13µM
CCN(CC)c1ccc2cc(C(=O)NCc3ccc(F)cc3)c(=N)oc2c1	ELG1 DNA repair inconclusive (no result: SW480 rereplic, MCF10A rereplic)
COC(=O)N1CCC[C@@]2(CCN(Cc3nccs3)C2)C1	none (no result: SW480 rereplic, ELG1 DNA repair, MCF10A rereplic)
CCOC(=O)c1ccccc1NC(=O)c1cc2ccccc2o1	none
COc1ccc(/C=N/NC(=O)c2cc(-c3ccccc3)nc3ccccc23)c(OC)c1	RORgamma inh inconclusive, ELG1 DNA repair 12µM, MCF10A rereplic inconclusive
Cc1ccc(CNC(=O)Cn2nnc(C(=O)Nc3cc(C)ccc3C)c2N)cc1	none
COc1ccc(Cl)cc1NC(=O)COC(=O)C1COc2ccccc2O1 (stereo not given)	none (no result: VP16 counter, RORgamma inh)
O=C(N/N=C/c1c(F)c(F)c(F)c(F)c1F)c1cc(-c2ccccc2)nc2ccccc12	none
CC(=O)Oc1ccc(/C=C2/CCc3ccccc3C2=O)cc1	VP16 counter 10µM, RORgamma inh 8.9µM, ELG1 DNA repair inconclusive, MCF10A rereplic inconclusive
Cc1cc(C)n(CCC(=O)N/N=C/c2ccc(Br)c([N+](=O)[O-])c2)n1	ELG1 DNA repair inconclusive
CCOC(=O)NC(=O)COC(=O)CCCc1nc2ccccc2s1	none
CC(C)OC(=O)CSc1nnc(COc2ccc([N+](=O)[O-])cc2)n1C	none
Cc1ccccc1NC(=S)Nc1ccccn1	VP16 counter 1.6µM, RORgamma inh 0.5µM
Cc1ccc(CNC(=O)CCS(=O)(=O)c2ccc3c(c2)CC(C)N3C(=O)C2CC2)cc1 (stereo not given)	SW480 rereplic inconclusive, MCF10A rereplic 10µM
CCc1c(-c2n[nH]c(=S)n2Cc2ccccc2)csc1C	VP16 counter 7.94µM, RORgamma inh 2.24µM, MCF10A rereplic inconclusive
Cc1ccc([N+](=O)[O-])cc1NC(=S)NC(=O)c1cccnc1	RORgamma inh 13µM
Cc1cc(C(=O)N/N=C/c2ccc(N(C)C)o2)cs1	VP16 counter 6.3µM, SW480 rereplic inconclusive, RORgamma inh 13µM
OC[C@@H]1[C@@H](c2ccc(F)cc2)C(c2cccc(Cl)c2)=NN1c1ccccc1	VP16 counter inconclusive, SW480 rereplic 0.13µM, MCF10A rereplic 0.58µM
CC1CCc2c(c3ccccc3n2C(=O)CCl)C1 (stereo not given)	VP16 counter inconclusive, RORgamma inh inconclusive, ELG1 DNA repair inconclusive, MCF10A rereplic 18.4µM
Cc1cc(N2CCN(C(=O)c3ccco3)CC2)n2nc(-c3cccc(F)c3)cc2n1	SW480 rereplic inconclusive, ELG1 DNA repair 16µM, MCF10A rereplic 23µM
Cc1ccc(C(=O)NC(=C(Cl)Cl)S(=O)(=O)c2ccc(C)cc2)cc1	VP16 counter inconclusive, SW480 rereplic inconclusive, RORgamma inh inconclusive, MCF10A rereplic 13µM
CCOc1cc(-c2c(C#N)c(N)nc3c2CCCC3)ccc1O	none
O=C(c1ccc(C(F)(F)F)cc1)C1CCCN(C(=O)CN2C(=O)CSC2=O)C1 (stereo not given)	none
OC[C@@H]1[C@@H](c2ccc(Cl)cc2)C(c2ccccc2)=NN1c1ccccc1	SW480 rereplic 23µM, RORgamma inh inconclusive, MCF10A rereplic 2.1µM
Cc1[nH]n(-c2ccccc2)c(=O)c1C(C[N+](=O)[O-])c1ccc(Cl)cc1 (stereo not given)	VP16 counter inconclusive, SW480 rereplic 16.4µM, MCF10A rereplic inconclusive
O=C(CC12CC3CC(CC(C3)C1)C2)N/N=C/c1ccc([N+](=O)[O-])o1	VP16 counter inconclusive, SW480 rereplic inconclusive, RORgamma inh 10µM, ELG1 DNA repair inconclusive, MCF10A rereplic inconclusive
O=C(NC(=S)Nc1ccc(N2CCOCC2)cc1)c1ccco1	SW480 rereplic inconclusive, RORgamma inh inconclusive, ELG1 DNA repair inconclusive
CCn1c(=O)n(CCOC)c(=O)c2c3c(sc21)CCCC3	none
CCN(c1ccc(C(=O)CN2C(=O)NC3(CCOc4ccccc43)C2=O)cc1)S(C)(=O)=O (stereo not given)	none (no result: VP16 counter, RORgamma inh)
COc1ccc2nc(NC(=O)c3cnccn3)sc2c1	VP16 counter 10µM, SW480 rereplic inconclusive, RORgamma inh inconclusive, ELG1 DNA repair inconclusive
Cc1ccc(-n2c(-c3cc(C)n(C)n3)n[nH]c2=S)cc1	RORgamma inh 11µM
Cn1cc(/C=N/NC(=O)c2ccc(C#N)cc2F)c2ccccc21	VP16 counter inconclusive, RORgamma inh 5µM
COc1cc2cc(CN(CCc3cccc(C)c3)C(=S)NCCCN(C)C)c(=O)[nH]c2cc1OC	SW480 rereplic inconclusive
CC(=O)N(c1nnc(-c2cccc(C)c2)s1)C1CCCC1	ELG1 DNA repair inconclusive
Cc1ccc(C(=O)Nc2ccc3ccccc3c2)cc1	VP16 counter 11µM, RORgamma inh 6.3µM, ELG1 DNA repair inconclusive
O=C(c1cc(-c2ccc(F)cc2)on1)N1CCCC1	RORgamma inh 14µM, ELG1 DNA repair inconclusive
O=C(O)c1cccc(CN2C(=O)SC(Nc3ccccc3)C2=O)c1 (stereo not given)	MCF10A rereplic 23µM
Cc1ccc(CN2C(=O)N/C(=C\c3ccc(-c4ccc(C(=O)O)cc4C)o3)C2=O)cc1	SW480 rereplic 7.3µM, MCF10A rereplic inconclusive
COCc1cc(C)[nH]c(=O)c1C(=O)NC12CC3CC(CC(C3)C1)C2	VP16 counter inconclusive, RORgamma inh inconclusive, ELG1 DNA repair 18µM
Cc1ccccc1N1CC(C(=O)Nc2ccc(S(=O)(=O)N3CCCCC3)cc2)CC1=O (stereo not given)	ELG1 DNA repair inconclusive
